# PfHsp40 rescue: rescue of yeast from PfHsp40 toxicity, primary screen, S. cerevisiae, ATP luminescence; S. cerevisiae expressing PfHsp40, growth rescue; growth rescue, % at 12.5 µM; 340,000 compounds, 0.68% hits; AID 504582, 2011; in the data active means growth rescue above about 28%, passing the limit was not always enough;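 further: yeast W303a lacking pdr1 and pdr3 grown in galactose medium; growth measured after three days at 30 °C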
# CCHFV vOTU inh: CCHFV vOTU protease inhibitors, primary screen, biochemical, Pep-AMC substrate, fluorescence; AID 651958, 2012; Crimean-Congo hemorrhagic fever virus L polyprotein viral ovarian tumor (vOTU) protease …; 370,000 compounds, 0.55% hits; inhibition, % at 11.5 µM; in the data active means inhibition above about 30%; further: 0% = vehicle wells with enzyme and 100% = no enzyme wells
# Sa RN4220 lethal: growth inhibition of S. aureus RN4220, primary screen, OD600; 16 h; inhibition, % (no concentration beside the values); 330,000 compounds, 0.33% hits; in the data active means inhibition above about 85%;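 further: plate controls were untreated cells for no effect and reference antibiotic for full effect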
# PrPC surface inh: inhibitors of human cell surface prion protein PrPC, primary screen, cell-based, TR-FRET; TR-FRET read-out; inhibition, % at 13.8 µM; 370,000 compounds, 0.43% hits; AID 720596, 2013; in the data active means inhibition above about 24%; further: 0% = median of the test wells and 100% = reference compound wells
# ugtP null kill: growth inhibition of ugtP-null S. aureus, primary screen, RN4220 ugtP deletion, OD600. 16 h. growth inhibition, % (no concentration beside the values). 330,000 compounds, 0.54% hits. AID 1259309, 2017; in the data active means growth inhibition above about 68%;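 further: plate controls were untreated wells for no effect and antibiotic for full effect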
# PrP 5UTR inh: inhibition of PrP 5' UTR reporter expression; cell-based PrP 5' UTR mRNA reporter, plate reader; inhibition, % (concentration not given with the values); 340,000 compounds, 0.35% hits; in the data active means inhibition above about 52%; further: 0 = median of the neutral control wells
# * marks the source's active call; other numbers are inactive results; x = not tested or not shown. Rows were chosen to be rich in hits. Some 2.1% of all compounds tested hit in one or more screens of this group.
SMILES,PfHsp40 rescue,CCHFV vOTU inh,Sa RN4220 lethal,PrPC surface inh,ugtP null kill,PrP 5UTR inh
COC(=O)c1ccc(-c2ccco2)n1Cc1cccc(C)c1,0,-4,-3,5,94*,-4
CCOC(=O)C1=C(c2ccccc2)NC(N)=NC1c1ccc(OCc2ccc(Cl)cc2)c(OC)c1 (stereo unspecified),0,15,99*,11,71,-26
O=C1NCCCC1C(=O)NN=Cc1cccc(Cl)c1 (stereo unspecified),x,x,0,x,-6,x
COC(=O)C1=C(c2ccc(OC)c(OC)c2)CC2CCC1N2C(=O)NCc1ccco1 (stereo unspecified),x,x,3,x,-2,x
O=C(NCc1nc2ccccc2[nH]1)C1=CC(c2ccc(C(F)(F)F)cc2)CC(OCc2ccc(CO)cc2)O1 (stereo unspecified),x,x,19,x,12,x
CC(C)C1/C(=N/O)CC(c2ccccc2)NC1c1ccccc1 (stereo unspecified),49*,-11,x,-3,x,-8
O=C(N/N=C/c1c(O)n(Cc2ccccc2)c(=O)[nH]c1=O)c1ccccc1O,97*,10,3,7,3,-28
Cc1ccc(S(=O)(=O)c2c(N)n(CCCO)c3nc4ccccc4nc23)cc1,-1,-145,2,-9,5,-11
COc1ccc(S(=O)(=O)Nc2cccc3ccc(O)cc23)cc1,2,-8,11,0,-10,-24
CNc1ccc(Br)cc(C(=O)/C=C/c2ccc(OC)cc2OC)c1=O,0,10,-7,-5,98*,-9
CCCCC(=O)NNC(=S)NC(=O)c1ccc([N+](=O)[O-])cc1,0,-2,3,-10,2,7
O=C(NN=Cc1ccc([N+](=O)[O-])o1)c1cn(-c2ccccc2)nc1-c1ccc(F)cc1,x,x,71,x,98*,x
CCOc1cc(C=NNc2nc(=O)[nH]nc2C)ccc1O,x,x,10,x,14,x
Clc1ccc(OCc2nc(-c3ccncc3)no2)c(Br)c1,597*,-3,-1,7,0,-88
N#C/C(=C\c1ccc2c(c1)OCO2)C(=O)NCc1ccco1,53*,-9,1,2,0,-23
O=S(=O)(Nc1ccc(S(=O)(=O)Nc2ccccc2)cc1)c1ccccc1,0,1,-5,1,15,-10
Cn1c(=O)cc(OCCCC(=O)NCc2cccnc2)c2ccccc21,1,-4,6,-1,1,-8
CCOC(=O)c1sc(N)nc1-c1ccccc1,94*,-7,4,-7,12,-5
Cc1cccc(C2(c3cccc(C)c3)OC(=O)c3ccccc32)c1,-2,4,-11,4,82*,-8
NC(=O)C1CCN(C2CC(=O)N(c3ccc(F)c(Cl)c3)C2=O)CC1 (stereo unspecified),204*,4,-1,-7,-1,-10
CN1CCN(C(=O)C2=CC(c3ccc(Br)cc3)CC(OCc3ccc(CO)cc3)O2)CC1 (stereo unspecified),x,x,-4,x,-2,x
COC(=O)c1cccc2c1-c1ccccc1/C2=N/O,331*,4,x,-6,x,-10
CCCCC1CNC(=O)C(=O)N1CCCc1cc(OC)c(OC)c(OC)c1 (stereo unspecified),x,x,3,x,-1,x
CC(C)(C)c1ccc(-c2n[nH]c(=S)n2N=Cc2ccncc2)cc1,x,x,7,x,8,x
CC(=NN1CCN(Cc2ccc(Cl)cc2)CC1)c1ccc([N+](=O)[O-])cc1,x,x,3,x,-7,x
SMILES,PfHsp40 rescue,CCHFV vOTU inh,Sa RN4220 lethal,PrPC surface inh,ugtP null kill,PrP 5UTR inh
O=C(NN=Cc1ccccc1Cl)c1cccc(F)c1,x,x,9,x,-7,x
O=C(C=Cc1cccs1)N1CCC2(CC1)Oc1ccc(Cl)cc1C(=O)C21CC(c2cccnc2)=NO1 (stereo unspecified),x,x,4,x,-25,x
COc1ccccc1/C=C/C=Nn1c(-c2n[nH]c3c2CCC3)n[nH]c1=S,x,x,8,x,-17,x
COc1ccc(-c2ccnc(SCC(=O)N3CCN(c4ccccc4)CC3)n2)cc1,105*,9,3,7,-9,-9
CC(=O)Nc1ccc(N/C=C/C(=O)c2ccco2)cc1,1,0,-17,-5,-3,-93
COc1ccc(-c2cc3nc(-c4ccccc4)cc(N4CCCC(O)C4)n3n2)cc1 (stereo unspecified),66*,-7,-6,-5,13,-14
CCn1cc(C(=O)O)c(=O)c2cc(F)c(N3CCN(S(=O)(=O)c4ccc5c(c4)OCCO5)CC3)cc21,-1,3,100*,-1,100*,17
COc1ccc(NC(=O)COc2ccc(/C=C/c3cc[n+](C)cc3)cc2OC)cc1,-1,5,1,-39,3,-26
Cc1ccc(S(=O)(=O)NC2CC3CCC2C3)cc1 (stereo unspecified),x,-12,6,-3,4,x
NNC(=O)c1ccc2nc(-c3ccc(Br)cc3)cn2c1,71*,-26,x,4,x,-49
Oc1nc(Nc2cccc(Cl)c2)sc1/C=C1\C=Nc2ccccc21,1,1,100*,-5,100*,-35
O=C(C1=C(c2ccccc2)C(=O)c2ccccc2C1=O)c1ccccc1,2,29,97*,-4,96*,-18
Cc1ccc(S(=O)(=O)CC(=O)c2ccccc2)cc1,-1,3,1,-1,-2,-32
O=C1CCCN1CCCNC(=S)Nc1ccc(F)cc1,-1,0,6,-3,5,2
N#C/C(=C\c1ccco1)C(=O)NCC1CCCO1 (stereo unspecified),-2,36*,3,6,15,-12
COC(=O)[C@@]12CCCCN1C(c1ccc(-c3cc(C(C)=O)cs3)c(OC)c1)C1C(=O)N(C)C(=O)C12 (stereo partly specified),x,x,4,x,5,x
CC(=O)Nc1ccc(Nc2cc(C(C)C)nc3c(-c4ccccc4)c(C)nn23)cc1,97*,8,-9,3,-24,-15

# Bioassay records: PubChem, several laboratories
